Results from PubChem BioAssay (NCATS).
Records with an inconclusive call do not appear. The source made the active and inactive calls. The call rests on the fitted dose curve; in most records, active means well fitted curve in the direction sought with a large enough effect; inconclusive means small, poorly fitted or top-dose-only effect, or another doubt; inactive means no such curve, though single readings can be large; an effect the other way counts as inactive or inconclusive.

How the values were obtained:
[1] = system: CRL-7250; test: Cytotoxic Profiling of Annotated Libraries Using Quantitative High-Throughput Screening (AID 1296008); conditions: Five cell lines viability, CellTiter-Glo ATP luminescence, 48-72 h; max response: stronger effect = lower value; further: nearly all actives have a fitted effect of over 60% in size; on max response: on the % scale 0 is the no-effect control and ±100 the full control effect
Procedure, shortened: (§1)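 Cells exposed to compounds for 48 or 72 hr at 37 degrees Celsius. Viability read as ATP-coupled luminescence with CellTiter-Glo after 10 min at room temperature.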

[2] = system: HEK293; test: as above; conditions: Five cell lines viability, CellTiter-Glo ATP luminescence, 48-72 h; max response: stronger effect = lower value
Procedure, shortened: as §1

[3] = system: HaCat; test: as above; conditions: Five cell lines viability, CellTiter-Glo ATP luminescence, 48-72 h; max response: stronger effect = lower value
Procedure, shortened: as §1

[4] = system: KB-3-1; test: as above; conditions: Five cell lines viability, CellTiter-Glo ATP luminescence, 48-72 h; max response: stronger effect = lower value
Procedure, shortened: as §1

[5] = system: NIH3T3; test: as above; conditions: Five cell lines viability, CellTiter-Glo ATP luminescence, 48-72 h; max response: stronger effect = lower value
Procedure, shortened: as §1

[6] = system: HACAT; test: qHTS assay to identify novel small-molecules to repurpose for Merkel cell carcinoma treatment (AID 1296009); conditions: MCC and control cell lines, CellTiter-Glo viability, 72 h; at 44.8 µM (top of the series) unless noted; further: nearly all actives have a fitted effect of over 60% in size
Procedure, shortened: (§2)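 Cells were treated for 72 hr at 37 degree celsius with compounds in 8- or 11-point dose response. Viability was read by CellTiter-Glo luminescence, normalized to no-cell (cytotoxicity) and DMSO controls.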

[7] = system: HEK293T; test: as above; conditions: MCC and control cell lines, CellTiter-Glo viability, 72 h; series mostly up to 44.8 µM
Procedure, shortened: as §2

[8] = system: C33A; test: Primary qHTS to identify gynecologic anti-cancer compounds using libraries of approved drugs and bioactive compounds (AID 1345084); conditions: Gynecologic cancer cell panel viability, ATPlite luminescence, 48 h; series mostly up to 57.5 µM; further: on the % scale 0 is the no-effect control and ±100 the full control effect; nearly all actives have a fitted effect of over 55% in size
Procedure, shortened: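 Cells, 1,000 per well, plated 16 h, then exposed 48 h at 37 C to compounds. Viability by ATPlite luminescence after 15 min at room temperature.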

COc1cc(/C=C/C(=O)OC2[C@H](O)CC(O)(C(=O)O)C[C@H]2O)ccc1O (some centres undefined)
inactive: max response [1] 3.9% | outcome [2] | outcome [3] | max response [4] 0.663% | max response [5] -0.19% | outcome [6] | Potency [7] | Potency [8]

C=C1C2(CCC(=O)OC2(C)C)CC(OC(=O)/C(C)=C/C)C2(C)C13OC14C(=O)OC(C)(C(=O)C12C(=O)OC4C)C3OC(C)=O (centres undefined)
inactive: outcome [1] | outcome [2] | outcome [3] | max response [4] 6.83% | max response [5] 4.63% | outcome [6] inactive [at 17.4 µM] | Potency [7] | Potency [8]

O=C(O)CCc1cc2ccoc2cc1O[C@@H]1O[C@H](CO[C@@H]2OC[C@](O)(CO)[C@H]2O)[C@@H](O)[C@H](O)[C@H]1O
inactive: max response [1] -5.99% | outcome [2] | outcome [3] | max response [4] 9.81% | max response [5] -2.27% | outcome [6] inactive [at 17.4 µM] | Potency [7] | Potency [8]

C[C@@H]1CC[C@H]2C(C)(C)[C@H](O)[C@H](O)C[C@]2(C)[C@@]12Cc1c(O)cc3c(c1O2)CNC3=O
inactive: outcome [1] | outcome [2] | outcome [3] | outcome [4] | max response [5] 3.46% | outcome [6] | Potency [7] | Potency [8]

C1CCN2CC3C[C@@H](CN4CCCC[C@@H]34)[C@H]2C1
inactive: max response [1] 3.38% | outcome [2] | outcome [3] | max response [4] 5.45% | max response [5] -1.12% | outcome [6] | Potency [7] | Potency [8]

Cc1cn2c(N)c(Cl)cc(C(=O)NCC3CCN(CC(C)C)CC3)c2n1
inactive: max response [1] -6.05% | outcome [2] | outcome [3] | max response [4] -3.78% | outcome [5] | outcome [6] | Potency [7] | Potency [8]

NC(Cc1c[nH]c2ccccc12)C(=O)NC(CCC(=O)O)C(=O)O (centres undefined)
inactive: outcome [1] | outcome [2] | outcome [3] | max response [4] 5.6% | max response [5] 1.77% | outcome [6] | Potency [7] | Potency [8]

CC(=O)N1c2ccccc2C2(O)CC3C(=O)NC(CC(C)C)C(=O)N3C12 (centres undefined)
inactive: max response [1] 1.79% | outcome [2] | outcome [3] | max response [4] 2.12% | max response [5] 1.77% | outcome [6] | Potency [7] | Potency [8]

C=C1CCC2C(C)(C)C(O)CCC2(C)C1CCC(C)CCOC(=O)CCC(=O)O (centres undefined)
inactive: max response [1] -7.27% | outcome [2] | outcome [3] | max response [4] 1.36% | max response [5] -1.95% | outcome [6] inactive [at 17.4 µM] | Potency [7] | Potency [8]

COC(=O)CC[C@@H](C)[C@H]1CC[C@H]2[C@@H]3CC(=O)[C@H]4C[C@H](OC(C)=O)CC[C@]4(C)[C@H]3CC[C@]12C
inactive: max response [1] -2.01% | outcome [2] | outcome [3] | outcome [4] | max response [5] -0.377% | outcome [6] | Potency [7] | Potency [8]

Oc1ccc([C@H]2COc3cc(O)ccc3C2)cc1
inactive: outcome [1] | outcome [2] | outcome [3] | max response [4] 0.946% | max response [5] 3.41% | outcome [6] | Potency [7] | Potency [8]

CC1(C)C(=O)N2c3ccccc3[C@]3(CC(n4cnc5ccccc5c4=O)C(=O)O3)[C@H]2N1O (some centres undefined)
inactive: outcome [1] | outcome [2] | outcome [3] | outcome [4] | max response [5] 1.65% | outcome [6] inactive [at 17.4 µM] | Potency [7] | Potency [8]

CC(=O)O[C@@H]1[C@H](O[C@@H]2O[C@H](CO)[C@@H](O)[C@H](O)[C@H]2O)[C@@H](O[C@@H]2O[C@@H](C)[C@H](O)[C@@H](O[C@@H]3O[C@H](CO)[C@@H](O)[C@H](O)[C@H]3O)[C@H]2O)[C@H](OC(=O)C23CCC4(C)C(=CCC5C6(C)CC(O)C(O[C@@H]7O[C@H](C(=O)O)[C@@H](O)[C@H](O)[C@H]7O)C(C)(C(=O)O)C6CCC54C)C2CC(C)(C)CC3O)O[C@@H]1C (some centres undefined)
inactive: max response [1] -7.88% | outcome [2] | outcome [3] | outcome [4] | outcome [5] | outcome [6] inactive [at 9.27 µM] | outcome [7] inactive [at 9.27 µM] | activity change, negative = cytotoxicity [8] 3.56% [at 6.55 µM]
